Screening data as filed in PubChem.
Hits are enriched below; roughly 2.8% of the tested compounds scored in any of these assays.
HIV Env fusion – inhibitors of HIV Env-mediated cell fusion; HeLa-JRFL Env/CEM21 cell fusion, luciferase; inhibition, % at 12.3 µM; 360,000 compounds, 1.1% hits;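 active means mean replicate inhibition score of at least 50 and every replicate individually at or above 50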;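 further: 0% = plate neutral controls and 100% = maraviroc near 300 nM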
PAX8 inh HTS – lowers PAX8-driven luciferase in RMG-I cells; RMG-I TPO-luciferase reporter, SteadyGlo, 24 h; inhibition, % at 12.6 µM; 360,000 compounds, 1.2% hits; AID 652154;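 active means mean replicate inhibition at least 60% with every replicate also reaching 60%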;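 further: luciferase light reporting Pax8 driven TPO promoter activity; plate controls were median of neutral control wells for no effect and mitoxantrone controls for full effect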
Shn3 inh set2 – inhibitors of Schnurri-3 3'UTR reporter in osteoblasts; Clone20 osteoblast Shn3 3'UTR firefly luciferase, 24 h; inhibition, % at 12.5 µM; 360,000 compounds, 0.52% hits; AID 588674;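 active means mean inhibition of at least 75% with every replicate also reaching 75%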;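 further: 0% = median of neutral control wells and 100% = pilot-screen positive control compound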
LMP1 NFkB inh – inhibitors of Epstein-Barr LMP1-induced NF-kappaB reporter. 350,000 compounds, 0.69% hits. inhibition, % at 12.5 µM. AID 504558. LMP1-induced NF-kappaB luciferase reporter cells, luminescence; in the data active means inhibition above about 41%;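 further: 0% = neutral control wells and 100% = reference inhibitor control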
N-glyco inh – N-linked glycosylation inhibition; D54 ERlucT glycosylation luciferase reporter, 24 h; percent of 100 nM tunicamycin response; reporter increase, % at 12.5 µM; 360,000 compounds, 0.23% hits; AID 588692;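 active means mean luciferase reporter signal, scaled so untreated is 0 and the glycosylation-blocking control 100, at or above a set limit in every replicate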;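 further: luciferase carries N-glycosylation sites so blocking glycosylation raises the light; 0% = median of neutral control wells and 100% = median of 100 nM tunicamycin wells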
NSD2 inh – inhibitors of human histone methyltransferase NSD2. inhibition, % at 12.5 µM. NSD2 peptide methylation, AlphaScreen, 120 min. O96028. 310,000 compounds, 0.54% hits. AID 743445; in the data active means inhibition above about 50%
Target sequence (O96028 whole entry, looked up): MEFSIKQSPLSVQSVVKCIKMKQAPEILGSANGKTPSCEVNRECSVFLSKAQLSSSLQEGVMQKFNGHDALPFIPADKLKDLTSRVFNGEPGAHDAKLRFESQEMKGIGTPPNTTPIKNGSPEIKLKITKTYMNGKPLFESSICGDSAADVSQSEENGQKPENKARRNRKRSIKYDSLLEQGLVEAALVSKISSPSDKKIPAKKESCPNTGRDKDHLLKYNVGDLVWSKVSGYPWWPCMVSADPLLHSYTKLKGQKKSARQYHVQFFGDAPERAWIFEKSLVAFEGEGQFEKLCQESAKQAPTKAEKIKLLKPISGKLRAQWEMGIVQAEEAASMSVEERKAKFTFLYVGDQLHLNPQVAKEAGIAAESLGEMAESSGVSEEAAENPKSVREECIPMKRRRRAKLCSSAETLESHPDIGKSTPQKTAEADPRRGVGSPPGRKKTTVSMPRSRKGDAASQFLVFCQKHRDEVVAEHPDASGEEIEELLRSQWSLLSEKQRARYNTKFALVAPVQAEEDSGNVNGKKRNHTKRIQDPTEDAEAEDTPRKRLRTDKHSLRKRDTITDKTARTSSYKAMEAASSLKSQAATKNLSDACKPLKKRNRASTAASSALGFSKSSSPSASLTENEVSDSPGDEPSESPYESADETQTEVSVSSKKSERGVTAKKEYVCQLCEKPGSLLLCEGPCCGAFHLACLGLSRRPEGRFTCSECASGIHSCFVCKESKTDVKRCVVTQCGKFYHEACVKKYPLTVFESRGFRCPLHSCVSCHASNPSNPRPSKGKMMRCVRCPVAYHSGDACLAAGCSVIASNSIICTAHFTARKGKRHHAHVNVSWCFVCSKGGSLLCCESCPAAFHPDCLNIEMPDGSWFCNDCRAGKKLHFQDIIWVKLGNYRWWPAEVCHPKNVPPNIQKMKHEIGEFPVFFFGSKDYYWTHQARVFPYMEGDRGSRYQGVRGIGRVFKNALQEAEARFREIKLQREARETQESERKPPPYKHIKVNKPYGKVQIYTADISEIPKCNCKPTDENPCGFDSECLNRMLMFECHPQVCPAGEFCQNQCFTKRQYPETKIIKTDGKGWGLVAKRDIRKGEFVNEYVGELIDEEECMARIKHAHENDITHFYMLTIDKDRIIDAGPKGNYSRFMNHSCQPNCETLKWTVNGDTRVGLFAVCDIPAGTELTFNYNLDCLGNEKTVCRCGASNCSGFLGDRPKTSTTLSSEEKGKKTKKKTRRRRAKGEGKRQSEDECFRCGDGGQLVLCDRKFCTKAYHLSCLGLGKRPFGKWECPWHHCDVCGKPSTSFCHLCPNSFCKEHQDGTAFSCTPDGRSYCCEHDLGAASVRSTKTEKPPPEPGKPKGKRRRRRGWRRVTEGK
The depositor's hits bear a star; [ ] = another dose, or the depositor's remark.

`Cn1cnc(S(=O)(=O)N[C@H]2CC[C@@H](CC(=O)N3CCN(c4ccccc4)CC3)O[C@H]2CO)c1` gave HIV Env fusion -1[16.7 µM] and PAX8 inh HTS -5.
Screening COCc1[nH]nc2c1C(c1ccc(F)cc1)N(Cc1ccccc1)C2=O (stereo not given) returned HIV Env fusion 77* and PAX8 inh HTS 24.
For C[C@H]1CN([C@@H](C)CO)S(=O)(=O)c2ccc(-c3cccc(C#N)c3)cc2O[C@H]1CN(C)Cc1cccc(F)c1 the results were HIV Env fusion 74*[16.7 µM] and PAX8 inh HTS 11.
C[C@H](CO)N1C[C@H](C)[C@H](CN(C)C(=O)Nc2ccc3c(c2)OCO3)OCCCC[C@H](C)Oc2ccc(NS(=O)(=O)c3cn(C)cn3)cc2C1=O was read as HIV Env fusion 14[16.7 µM].
`O=C(CCNS(=O)(=O)c1cccs1)N1CCN(c2cccc(Cl)c2)CC1` gave HIV Env fusion -4, PAX8 inh HTS 22, Shn3 inh set2 20, LMP1 NFkB inh 4, N-glyco inh -3 and NSD2 inh 0.
C[C@@H]1CN([C@H](C)CO)C(=O)c2cc(NS(=O)(=O)c3cn(C)cn3)ccc2O[C@@H]1CN(C)Cc1ccc(-c2ccccc2)cc1 was read as PAX8 inh HTS -2.
`COc1ccccc1NC(=O)N(C)C[C@@H]1OCc2ccccc2-c2c(n(C)c3ccccc23)C(=O)N([C@H](C)CO)C[C@@H]1C` gave HIV Env fusion 67*, PAX8 inh HTS 17, Shn3 inh set2 4, LMP1 NFkB inh 5 and N-glyco inh -5.
Screening COCCn1c(C)cc(C(=O)COc2ccc(C)nc2[N+](=O)[O-])c1C returned HIV Env fusion 15, PAX8 inh HTS -21, Shn3 inh set2 58, LMP1 NFkB inh 45* and N-glyco inh -2.
`C[C@H]1CN([C@@H](C)CO)C(=O)c2cccc(NC(=O)C3CC3)c2O[C@@H]1CN(C)C` gave HIV Env fusion 2[16.7 µM] and PAX8 inh HTS -4.
Screening O=C(CCCNS(=O)(=O)c1cccs1)N1CCN(c2cccc(Cl)c2)CC1 returned HIV Env fusion 71*, PAX8 inh HTS 25, Shn3 inh set2 12 and LMP1 NFkB inh 12.
For C[C@@H]1CN([C@@H](C)CO)C(=O)c2cc(C#Cc3cccc(F)c3)cnc2O[C@@H]1CN(C)C(=O)c1ccccc1F the results were HIV Env fusion 12[16.7 µM].
For COc1ccc(NC(=O)Nc2ccc3c(c2)[C@@H]2C[C@@H](CC(=O)N4CCc5ccccc5C4)O[C@@H](CO)[C@@H]2O3)cc1 the results were HIV Env fusion -7[16.7 µM] and PAX8 inh HTS -5.
For O=C(NC12CC3CC(CC(C3)C1)C2)c1ccc(Br)o1 the results were HIV Env fusion 8, PAX8 inh HTS -7, Shn3 inh set2 35, LMP1 NFkB inh 8, N-glyco inh -1 and NSD2 inh -3.
For COc1cc(/C=N/O)ccc1Oc1ccc([N+](=O)[O-])cc1[N+](=O)[O-] the results were HIV Env fusion -4, PAX8 inh HTS -1, Shn3 inh set2 -16, LMP1 NFkB inh 4, N-glyco inh 2 and NSD2 inh 6.
COc1cc(/C=C2/C(=O)N(C)C(=S)N2C)ccc1OCc1cccc(F)c1 was read as HIV Env fusion 0, PAX8 inh HTS -14, Shn3 inh set2 -4, LMP1 NFkB inh -25, N-glyco inh 34* and NSD2 inh 0.
`Cc1cc(C)nc(/N=C(\N)Nc2ccc(CC(=O)OC(C)C)cc2)n1` gave HIV Env fusion 68*, PAX8 inh HTS -3, Shn3 inh set2 66, LMP1 NFkB inh -17 and N-glyco inh 48*.
`O=C(Nc1ccc2oc(-c3cccnc3)nc2c1)c1ccc([N+](=O)[O-])o1` gave HIV Env fusion -81, PAX8 inh HTS 4, Shn3 inh set2 52, LMP1 NFkB inh -3, N-glyco inh 35* and NSD2 inh -3.
`Cc1ccc(-c2nc(C(=O)NCCCN(C)C)cc3c2[nH]c2ccccc23)cc1` gave HIV Env fusion -40, PAX8 inh HTS 19, Shn3 inh set2 -11, LMP1 NFkB inh -5, N-glyco inh 46* and NSD2 inh 7.
`N#C[C@@H]1[C@H](c2ccc(-c3cncnc3)cc2)[C@H](CO)N1C(=O)Cc1ccccc1` gave PAX8 inh HTS 5.
Oc1[nH]c2ccccc2c1N=Nc1ccccc1Cl was read as HIV Env fusion -5, PAX8 inh HTS -122, Shn3 inh set2 -52, LMP1 NFkB inh -37 and N-glyco inh 0.
Screening CN(C)c1ccc(CNCCC(Cc2ccccc2)c2ccco2)cc1 (stereo not given) returned HIV Env fusion 31, PAX8 inh HTS 20, Shn3 inh set2 56, LMP1 NFkB inh -7, N-glyco inh 1 and NSD2 inh 57*.
For CCN(CC)CCCNc1nc2ccccc2c2nc(-c3ccncc3)nn12 the results were HIV Env fusion -24, PAX8 inh HTS 7, Shn3 inh set2 23, LMP1 NFkB inh -35, N-glyco inh 119* and NSD2 inh 41.
`C=CCOc1ccc(C2NC(=S)NC3=C2CCc2ccccc23)cc1` (stereo not given) gave HIV Env fusion 4, PAX8 inh HTS -15, Shn3 inh set2 -16, LMP1 NFkB inh 4, N-glyco inh -1 and NSD2 inh 8.
Screening O=C(NCCc1ccccc1)c1ccc2c(c1)OCCO2 returned HIV Env fusion 92*, Shn3 inh set2 84, LMP1 NFkB inh 84* and N-glyco inh -24.
Screening Cc1ccc(Cl)c2c1NC(=O)C2(O)CC(=O)c1ccc(Br)cc1 (stereo not given) returned HIV Env fusion -61, PAX8 inh HTS 12, Shn3 inh set2 2, LMP1 NFkB inh -8, N-glyco inh 0 and NSD2 inh 10.
COc1ccc(S(=O)(=O)N2C[C@H](O)COC[C@H]3O[C@H](CC(=O)NCc4ccc(Cl)c(Cl)c4)CC[C@@H]32)cc1 was read as HIV Env fusion 13[16.7 µM] and PAX8 inh HTS 25.
`NC(Cc1ccc(C(F)(F)F)cc1)c1csc(NC(=O)Nc2ccccc2Oc2ccccc2)n1` (stereo not given) gave HIV Env fusion 54, PAX8 inh HTS 25, Shn3 inh set2 49, N-glyco inh -11 and NSD2 inh -1.
Screening O=C(Nc1ccccc1)NN(C(=O)CCl)c1ccccc1 returned HIV Env fusion 39, PAX8 inh HTS 99*, Shn3 inh set2 7, LMP1 NFkB inh 47*, N-glyco inh 14 and NSD2 inh 6.
For COc1ccc(NC(=O)Nc2cc(C)ccn2)cc1 the results were HIV Env fusion -343, PAX8 inh HTS -41, Shn3 inh set2 0, LMP1 NFkB inh 32 and N-glyco inh -18.
Screening O=C(c1sc2cc([N+](=O)[O-])ccc2c1Cl)N1CCOCC1 returned HIV Env fusion 2, PAX8 inh HTS 3, Shn3 inh set2 5, LMP1 NFkB inh 61* and N-glyco inh -1.
COc1ccc(S(=O)(=O)N2CCCCCC2)cc1NC(=O)c1c2c(nc3ccccc13)CCN(Cc1ccccc1)C2 was read as HIV Env fusion 65*, PAX8 inh HTS 20, Shn3 inh set2 11, LMP1 NFkB inh -8, N-glyco inh -6 and NSD2 inh -1.
CCCn1c(SCC(=O)Nc2nc3c(s2)CCCC3)nc2c1c(=O)n(C)c(=O)n2C was read as HIV Env fusion 40, Shn3 inh set2 26, LMP1 NFkB inh 38, N-glyco inh -7 and NSD2 inh 0.
